The record followed here is PubChem BioAssay (EPA / NIEHS).

Values joined by “and” are separate entries in the source; they are usually repeats but may differ in a detail not shown here. Equal entries are not always repeated. Inconclusive results are not listed. Where a structure was tested more than once in an assay, its records may differ in their call. Active and inactive are the calls of the source. Rule for the calls, unless noted: active = hit-call score of the fitted dose curve at least 0.9, where 1 is the maximum; inconclusive = response in the unintended direction; inactive = score below 0.9.

Experiment [1] in a line: ATG_TAL_CIS: Attagene CIS-FACTORIAL HepG2 Assay for human TAL Basal Promoter (AID 2282966; active = hit-call score of the fitted dose curve at least 0.9, where 1 is the maximum; inactive = score below 0.9;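 note: background control endpoint measuring basal TAL promoter reporter mRNA not a specific factor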). The note with it: HepG2 Attagene cis-factorial TAL promoter reporter; actives raise or lower the signal. The procedure, abridged:
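Human hepatoma HepG2 cells, transfected with promoter-regulated reporter units, were treated 24 h. Reporter transcript levels, measured through RT-PCR and capillary electrophoresis, were fitted for gain or loss relative to DMSO.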

Experiment [2] in a line: ATG_TGFb_CIS: Attagene CIS-FACTORIAL HepG2 Assay for human Transforming Growth Factor (TGF) (AID 2282967; active = hit-call score of the fitted dose curve at least 0.9, where 1 is the maximum; inactive = score below 0.9). The note with it: HepG2 Attagene CIS TGFb reporter, mRNA transcription; actives raise or lower the signal. The gist of the method: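 Endogenous TGFB1-linked transcription factor activity read as reporter mRNA via RT-PCR and capillary electrophoresis, 24 h after dosing transiently transfected HepG2 cells. Gain or loss of signal fitted relative to DMSO.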

Experiment [3] can be described thus: ATG_VDRE_CIS: Attagene CIS-FACTORIAL HepG2 Assay for human Vitamin D Receptor Element (VDRE) (AID 2282968; active = hit-call score of the fitted dose curve at least 0.9, where 1 is the maximum; inactive = score below 0.9). To be noted: HepG2 VDRE cis-reporter transcription, actives raise or lower the signal. The gist of the method:
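Steps: transfect HepG2 with multiple reporter transcription units; dose chemicals 24 h; isolate RNA; RT-PCR; label with 6-FAM primer extension; HpaI digest; capillary electrophoresis. Curves fitted both directions against DMSO.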

Experiment [4] addresses Nuclear receptor subfamily 1 group I member 3 (Homo sapiens) (UniProt Q14994). Description: ATG_CAR_TRANS: Attagene TRANS-FACTORIAL HepG2 Assay for human Constitutive Androstane Receptor (CAR) (AID 2282969).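 Note: activators raise reporter mRNA above DMSO so AC50 marks induction.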 The note with it: HepG2 Attagene TRANS-FACTORIAL CAR reporter. The gist of the method: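 Steps: transient transfection of HepG2 with multiple GAL4-UAS reporter units; 24 h compound incubation; RNA isolation, RT-PCR, 6-FAM primer extension, HpaI digest; capillary electrophoresis. Gain-of-signal relative to DMSO negative control.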

Experiment [5] addresses Steroid hormone receptor ERR1 (Homo sapiens) (UniProt P11474). Description: ATG_ERRa_TRANS: Attagene TRANS-FACTORIAL HepG2 Assay for human Estrogen-Related Receptor alpha (ERRa) (AID 2282971). The note with it: HepG2 Attagene TRANS reporter, ERRa transactivation. The gist of the method:
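Signal gain relative to DMSO for an ERRa-Gal4 chimeric receptor, read as reporter mRNA by RT-PCR/capillary electrophoresis. Human HepG2 liver cells, transient multiplex reporter transfection, 24 h chemical exposure.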

Experiment [6] addresses X-box-binding protein 1 (Homo sapiens) (UniProt P17861). The experiment can be described thus: ATG_Xbp1_CIS: Attagene CIS-FACTORIAL HepG2 Assay for human X-box Binding Protein 1 (XBP1) (AID 2282972; active = hit-call score of the fitted dose curve at least 0.9, where 1 is the maximum; inactive = score below 0.9). To be noted: HepG2 XBP1 cis-element reporter, Attagene multiplex; actives raise or lower the signal. The procedure, abridged: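 Reporter transcripts were quantified by RT-PCR with fluorescent primer extension and capillary electrophoresis after 24 h chemical exposure. Cells: transiently transfected HepG2 carrying cis-regulated reporter constructs; data fitted bidirectionally relative to DMSO.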

The nature of experiment [7]: ATG_M_19_TRANS: Attagene TRANS-FACTORIAL HepG2 Assay for M19 Transcription Factor (Internal Marker) (AID 2282974). The note with it: HepG2 Attagene TRANS-FACTORIAL M19 internal marker reporter. The gist of the method: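 Using RT-PCR and capillary electrophoresis, reporter mRNA from transiently transfected human HepG2 cells was quantified following 24 h exposure; activity was fitted in the positive direction against DMSO.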

Experiment [8] addresses Estrogen-related receptor gamma (Homo sapiens) (UniProt P62508). Description: ATG_ERRg_TRANS: Attagene TRANS-FACTORIAL HepG2 Assay for human Estrogen-Related Receptor gamma (ERRg) (AID 2282977).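 Note: hits increase reporter signal over DMSO so potencies reflect activators.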 The note with it: HepG2 Attagene TRANS reporter, ERRg transactivation. The procedure, abridged:
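Exogenous NR-Gal4 chimera activity measured as reporter transcript induction after 24 h in transiently transfected HepG2 cells. RNA reverse-transcribed, PCR-amplified, 6-FAM-labelled and resolved by capillary electrophoresis; increase over DMSO baseline.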

The target in experiment [9] is Bile acid receptor (Homo sapiens) (UniProt Q96RI1). Description: ATG_FXR_TRANS: Attagene TRANS-FACTORIAL HepG2 Assay for Farnesoid X Receptor (FXR) (AID 2282979).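 Note: hits raise reporter mRNA above DMSO so AC50 marks FXR activation.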 To be noted: HepG2 Attagene TRANS FXR-GAL4 reporter transcription. The procedure, abridged:
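After 24 h chemical treatment of transfected HepG2 cells, GAL4-UAS reporter transcripts driven by an exogenous FXR-GAL4 fusion were measured by RT-PCR and capillary electrophoresis. Increases over DMSO were fitted.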

For experiment [10], the target named is Oxysterols receptor LXR-alpha (Homo sapiens) (UniProt Q13133). Description: ATG_LXRa_TRANS: Attagene TRANS-FACTORIAL HepG2 Assay for human Liver X Receptor alpha (LXRa) (AID 2282980). The note with it: HepG2 Attagene TRANS reporter, LXRa transactivation. The gist of the method:
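In this multiplexed TRANS system, compounds act on HepG2 cells carrying GAL4-UAS reporter units and a receptor-GAL4 fusion for 24 h. Induced reporter RNA is amplified, fluorescently labelled and sized by capillary electrophoresis, with DMSO as baseline.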

Experiment [11] concerns the target Oxysterols receptor LXR-beta (Homo sapiens) (UniProt P55055). Description: ATG_LXRb_TRANS: Attagene TRANS-FACTORIAL HepG2 Assay for human Liver X Receptor beta (LXRb) (AID 2282981). The note with it: HepG2 Attagene TRANS GAL4-LXRb reporter, mRNA. The procedure, abridged: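 Measures induction of a Gal4-driven reporter transcript in HepG2 cells expressing an exogenous LXRb-Gal4 fusion. Cells are exposed to compound for 24 h before RNA isolation and RT-PCR with capillary electrophoresis detection.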

Experiment [12] has as its target Hepatocyte nuclear factor 4-alpha (Homo sapiens) (UniProt P41235). Description: ATG_HNF4a_TRANS: Attagene TRANS-FACTORIAL HepG2 Assay for human Hepatocyte Nuclear Factor 4 alpha (HNF4a) (AID 2282982). The note with it: HepG2 HNF4a transactivation reporter, mRNA readout. The procedure, abridged:
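In this trans-factorial format, a chimeric HNF4a-GAL4 fusion drives a GAL4-UAS reporter in transfected HepG2 liver cells. After 24 h treatment, reporter mRNA induction is measured by RT-PCR with capillary electrophoresis, relative to DMSO.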

A short description of experiment [13]: ATG_M_06_TRANS: Attagene TRANS-FACTORIAL HepG2 Assay for M06 Transcription Factor (Internal Marker) (AID 2282983).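 For AC50: potency for rise in reporter mRNA above DMSO baseline.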 To be noted: HepG2 Attagene TRANS M06 internal marker reporter. The gist of the method:
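Multi-reporter-transfected HepG2, 24 h treatment; reporter transcripts quantified via RT-PCR, primer-extension labelling and CE. DMSO-normalized gain-of-signal fit.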

Experiment [14] in a line: ATG_M_32_TRANS: Attagene TRANS-FACTORIAL HepG2 Assay for M32 Transcription Factor (Internal Marker) (AID 2282984). To be noted: HepG2 Attagene TRANS M32 internal marker reporter. The gist of the method: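 After 24 h dosing of transfected HepG2 cells, total RNA was reverse-transcribed, reporter sequences PCR-amplified, 6-FAM labelled by primer extension and HpaI-digested before capillary electrophoresis. Signal increase over DMSO was fitted.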

The target in experiment [15] is Nuclear receptor subfamily 4 group A member 2 (Homo sapiens) (UniProt P43354). Description: ATG_NURR1_TRANS: Attagene TRANS-FACTORIAL HepG2 Assay for human Nuclear Receptor Related Protein 1 (NURR1) (AID 2282985). The note with it: HepG2 Attagene TRANS reporter, mRNA readout. The procedure, abridged: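 Chimeric NR-Gal4 fusion activity measured in HepG2 after 24 h treatment. Reporter transcripts detected by RT-PCR and capillary electrophoresis fluorescence; positive-direction curve fitting against DMSO.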
Sequence of Nuclear receptor subfamily 4 group A member 2 (Homo sapiens) (P43354 whole entry, looked up, the tested form may be a part): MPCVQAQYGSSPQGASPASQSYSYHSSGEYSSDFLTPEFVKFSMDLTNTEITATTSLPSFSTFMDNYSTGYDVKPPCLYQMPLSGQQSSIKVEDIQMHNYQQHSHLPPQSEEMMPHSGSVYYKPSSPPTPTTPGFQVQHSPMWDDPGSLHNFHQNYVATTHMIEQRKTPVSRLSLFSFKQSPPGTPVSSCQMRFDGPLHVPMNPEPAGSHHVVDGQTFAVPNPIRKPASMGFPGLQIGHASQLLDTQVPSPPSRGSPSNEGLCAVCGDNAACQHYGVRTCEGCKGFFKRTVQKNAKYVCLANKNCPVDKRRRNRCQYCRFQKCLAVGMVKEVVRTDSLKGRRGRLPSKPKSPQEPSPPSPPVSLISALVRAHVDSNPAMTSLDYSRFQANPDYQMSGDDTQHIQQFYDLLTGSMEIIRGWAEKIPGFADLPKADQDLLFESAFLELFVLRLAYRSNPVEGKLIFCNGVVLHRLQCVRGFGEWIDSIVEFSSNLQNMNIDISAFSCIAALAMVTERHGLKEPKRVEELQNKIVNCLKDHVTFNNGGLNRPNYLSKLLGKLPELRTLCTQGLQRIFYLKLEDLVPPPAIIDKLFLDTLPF

In experiment [16] the target is Transcriptional activator Myb (Homo sapiens) (UniProt P10242). The experiment can be described thus: ATG_Myb_CIS: Attagene CIS-FACTORIAL HepG2 Assay for human Myeloblastosis (Myb) Proto-Oncogene Transcription Factor (AID 2282986; active = hit-call score of the fitted dose curve at least 0.9, where 1 is the maximum; inactive = score below 0.9). To be noted: HepG2 Attagene CIS-FACTORIAL Myb reporter transcription; actives raise or lower the signal. The gist of the method:
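In this HepG2 transient-transfection format, cis-regulated reporter mRNA is quantified 24 h post-dosing by RT-PCR with capillary electrophoresis, fitted bidirectionally to DMSO baseline.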

For experiment [17], the target named is Estrogen receptor (Homo sapiens) (UniProt P03372). The experiment can be described thus: ATG_ERa_TRANS: Attagene TRANS-FACTORIAL HepG2 Assay for human Estrogen Receptor alpha (ERa) (AID 2282970). To be noted: HepG2 Attagene TRANS ERa GAL4 reporter, mRNA. The procedure, abridged: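 Signal derives from fluorescence of labelled reporter PCR fragments separated by capillary electrophoresis. HepG2 cells transiently carrying multiple GAL4-UAS reporter units were treated 24 hours, and induction above DMSO baseline was fitted as activity.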

Experiment [18] is described as follows: ATG_GAL4_TRANS: Attagene TRANS-FACTORIAL HepG2 Assay for GAL4 (Internal Marker) (AID 2282976). To be noted: HepG2 Attagene TRANS GAL4 internal marker reporter. The gist of the method:
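Liver HepG2 line bearing multiplexed GAL4-UAS reporter constructs; 24 h chemical treatment. Transcripts were quantified as fluorescent fragments on capillary electrophoresis after RT-PCR and HpaI cut, with activity fitted upward from DMSO.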

Sequence of Transcriptional activator Myb (Homo sapiens) (P10242 whole entry, looked up): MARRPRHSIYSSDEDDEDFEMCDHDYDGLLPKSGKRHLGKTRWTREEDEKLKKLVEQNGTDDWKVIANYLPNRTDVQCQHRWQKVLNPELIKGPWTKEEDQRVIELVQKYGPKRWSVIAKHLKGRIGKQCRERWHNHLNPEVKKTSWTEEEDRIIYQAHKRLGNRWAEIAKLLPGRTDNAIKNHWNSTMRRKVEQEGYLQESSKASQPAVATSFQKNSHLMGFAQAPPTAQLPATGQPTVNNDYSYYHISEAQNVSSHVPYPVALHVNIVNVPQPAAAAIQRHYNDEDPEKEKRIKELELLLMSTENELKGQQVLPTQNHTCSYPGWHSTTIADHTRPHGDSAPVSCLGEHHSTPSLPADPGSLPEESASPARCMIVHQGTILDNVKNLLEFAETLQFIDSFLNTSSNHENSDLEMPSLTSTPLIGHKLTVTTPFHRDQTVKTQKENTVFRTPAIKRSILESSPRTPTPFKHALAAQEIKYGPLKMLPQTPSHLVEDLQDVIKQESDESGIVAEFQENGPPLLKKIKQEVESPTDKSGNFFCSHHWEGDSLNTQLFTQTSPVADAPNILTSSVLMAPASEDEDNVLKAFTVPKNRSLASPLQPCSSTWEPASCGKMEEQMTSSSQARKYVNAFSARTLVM
Sequence of X-box-binding protein 1 (Homo sapiens) (P17861 whole entry, looked up): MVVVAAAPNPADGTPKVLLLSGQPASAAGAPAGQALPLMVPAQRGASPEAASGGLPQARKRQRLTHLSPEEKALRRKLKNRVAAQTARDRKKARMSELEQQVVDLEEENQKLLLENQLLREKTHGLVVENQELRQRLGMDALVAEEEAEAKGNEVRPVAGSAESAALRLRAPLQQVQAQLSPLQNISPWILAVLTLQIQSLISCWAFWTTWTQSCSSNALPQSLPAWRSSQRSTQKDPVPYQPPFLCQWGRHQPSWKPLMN
Sequence of Estrogen-related receptor gamma (Homo sapiens) (P62508 whole entry, looked up, the tested form may be a part): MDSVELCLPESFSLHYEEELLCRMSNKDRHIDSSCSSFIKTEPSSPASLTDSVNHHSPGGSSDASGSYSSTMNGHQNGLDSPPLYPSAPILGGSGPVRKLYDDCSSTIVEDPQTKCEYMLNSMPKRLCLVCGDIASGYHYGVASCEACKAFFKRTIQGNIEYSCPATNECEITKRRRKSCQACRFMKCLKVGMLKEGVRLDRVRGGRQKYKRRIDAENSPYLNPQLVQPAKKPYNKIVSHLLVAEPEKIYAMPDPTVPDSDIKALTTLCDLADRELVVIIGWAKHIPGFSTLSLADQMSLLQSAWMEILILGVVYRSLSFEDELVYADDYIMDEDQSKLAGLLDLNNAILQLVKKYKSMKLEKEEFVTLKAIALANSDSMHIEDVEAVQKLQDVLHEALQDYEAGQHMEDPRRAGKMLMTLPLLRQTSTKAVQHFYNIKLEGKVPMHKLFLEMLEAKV
Sequence of Hepatocyte nuclear factor 4-alpha (Homo sapiens) (P41235 whole entry, looked up, the tested form may be a part): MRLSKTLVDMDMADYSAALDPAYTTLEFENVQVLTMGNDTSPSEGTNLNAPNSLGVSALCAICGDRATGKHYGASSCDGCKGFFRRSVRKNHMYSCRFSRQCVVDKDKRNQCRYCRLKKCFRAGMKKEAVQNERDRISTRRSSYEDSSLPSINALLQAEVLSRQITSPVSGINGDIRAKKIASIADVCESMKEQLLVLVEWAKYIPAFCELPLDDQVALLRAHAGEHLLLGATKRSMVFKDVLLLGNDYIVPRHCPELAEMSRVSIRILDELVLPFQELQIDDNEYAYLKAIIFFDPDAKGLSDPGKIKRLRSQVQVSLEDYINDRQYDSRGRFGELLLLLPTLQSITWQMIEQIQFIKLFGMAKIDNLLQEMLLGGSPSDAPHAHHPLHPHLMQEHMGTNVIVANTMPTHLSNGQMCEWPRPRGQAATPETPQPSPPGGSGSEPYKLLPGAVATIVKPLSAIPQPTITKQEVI
Sequence of Oxysterols receptor LXR-alpha (Homo sapiens) (Q13133 whole entry, looked up, the tested form may be a part): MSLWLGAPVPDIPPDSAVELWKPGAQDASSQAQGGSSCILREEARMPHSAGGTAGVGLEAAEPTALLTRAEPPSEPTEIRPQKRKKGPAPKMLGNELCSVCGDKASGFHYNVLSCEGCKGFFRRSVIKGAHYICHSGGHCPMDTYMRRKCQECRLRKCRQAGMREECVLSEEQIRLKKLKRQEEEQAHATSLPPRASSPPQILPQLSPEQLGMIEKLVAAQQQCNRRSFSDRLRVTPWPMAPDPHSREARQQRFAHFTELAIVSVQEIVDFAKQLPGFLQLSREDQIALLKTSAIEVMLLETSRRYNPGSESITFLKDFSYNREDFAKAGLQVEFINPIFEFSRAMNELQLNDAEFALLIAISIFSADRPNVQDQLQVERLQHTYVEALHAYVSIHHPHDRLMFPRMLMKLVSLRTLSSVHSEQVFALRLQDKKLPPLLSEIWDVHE
Sequence of Nuclear receptor subfamily 1 group I member 3 (Homo sapiens) (Q14994 whole entry, looked up, the tested form may be a part): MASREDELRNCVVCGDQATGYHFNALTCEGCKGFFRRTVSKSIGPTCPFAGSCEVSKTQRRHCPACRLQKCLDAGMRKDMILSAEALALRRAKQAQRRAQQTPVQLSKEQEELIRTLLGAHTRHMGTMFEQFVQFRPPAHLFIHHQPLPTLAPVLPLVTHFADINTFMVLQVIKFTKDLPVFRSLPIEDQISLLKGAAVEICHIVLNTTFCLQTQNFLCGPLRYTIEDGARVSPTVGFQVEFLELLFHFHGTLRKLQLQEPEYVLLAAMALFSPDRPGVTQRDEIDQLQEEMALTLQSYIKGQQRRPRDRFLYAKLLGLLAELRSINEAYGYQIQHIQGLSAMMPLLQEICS
Sequence of Steroid hormone receptor ERR1 (Homo sapiens) (P11474 whole entry, looked up, the tested form may be a part): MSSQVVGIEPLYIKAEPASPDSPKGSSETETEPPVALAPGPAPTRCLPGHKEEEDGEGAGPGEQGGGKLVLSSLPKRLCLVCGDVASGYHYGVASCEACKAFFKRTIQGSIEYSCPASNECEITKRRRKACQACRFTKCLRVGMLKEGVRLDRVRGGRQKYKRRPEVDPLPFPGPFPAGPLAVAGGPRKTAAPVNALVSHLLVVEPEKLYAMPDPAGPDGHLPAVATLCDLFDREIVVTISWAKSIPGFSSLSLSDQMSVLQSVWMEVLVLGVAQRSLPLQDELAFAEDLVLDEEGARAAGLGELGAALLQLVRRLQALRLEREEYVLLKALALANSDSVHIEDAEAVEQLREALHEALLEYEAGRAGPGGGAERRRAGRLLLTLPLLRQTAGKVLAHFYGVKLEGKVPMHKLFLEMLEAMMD
Sequence of Bile acid receptor (Homo sapiens) (Q96RI1 whole entry, looked up, the tested form may be a part): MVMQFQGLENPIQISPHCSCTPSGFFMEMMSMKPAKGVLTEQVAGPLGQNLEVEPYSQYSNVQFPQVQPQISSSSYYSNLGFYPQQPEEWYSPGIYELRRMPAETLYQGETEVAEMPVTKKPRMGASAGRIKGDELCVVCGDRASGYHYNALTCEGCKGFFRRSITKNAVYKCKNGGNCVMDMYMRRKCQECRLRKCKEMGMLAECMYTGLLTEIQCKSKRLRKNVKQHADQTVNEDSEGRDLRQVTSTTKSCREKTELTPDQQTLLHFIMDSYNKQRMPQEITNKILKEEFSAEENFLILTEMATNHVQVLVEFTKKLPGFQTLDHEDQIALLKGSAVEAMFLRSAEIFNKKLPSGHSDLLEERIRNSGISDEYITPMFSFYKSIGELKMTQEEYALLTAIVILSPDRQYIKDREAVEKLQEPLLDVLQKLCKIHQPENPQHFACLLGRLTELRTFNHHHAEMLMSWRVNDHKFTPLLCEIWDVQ
Sequence of Oxysterols receptor LXR-beta (Homo sapiens) (P55055 whole entry, looked up, the tested form may be a part): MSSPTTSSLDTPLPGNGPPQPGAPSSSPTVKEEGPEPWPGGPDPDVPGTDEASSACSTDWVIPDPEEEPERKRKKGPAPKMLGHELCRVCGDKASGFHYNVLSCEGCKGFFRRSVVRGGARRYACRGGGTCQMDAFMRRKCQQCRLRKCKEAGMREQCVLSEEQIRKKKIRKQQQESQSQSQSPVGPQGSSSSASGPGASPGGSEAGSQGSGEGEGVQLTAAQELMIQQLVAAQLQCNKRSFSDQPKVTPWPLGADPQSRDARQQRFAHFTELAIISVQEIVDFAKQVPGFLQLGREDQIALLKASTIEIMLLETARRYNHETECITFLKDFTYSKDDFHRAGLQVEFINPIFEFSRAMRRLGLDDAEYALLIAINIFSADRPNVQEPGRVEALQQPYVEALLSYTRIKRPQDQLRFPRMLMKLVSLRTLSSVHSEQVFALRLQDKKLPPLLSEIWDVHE

`O=C(O)C(F)(F)C(F)(F)C(F)(F)C(F)(F)C(F)(F)C(F)(F)C(F)(F)C(F)(F)C(F)(F)C(F)(F)F`: the AC50 was 95.5 µM (active) in [1]; 105 µM (active) and 13.4 µM (active) in [2]; 25.7 µM (active) and 16.8 µM (active) in experiment [3]; 26.7 µM (active) in [6]; 57.2 µM (active) in experiment [10]; 129 µM (active) in [13]. Moreover, the AC50 in experiment [16] was 154 µM (active). Also, the compound was classed as inactive in experiment [1], in [4], in experiment [5], in [6], in experiment [7] and in experiment [8]. The call in experiment [9], in experiment [10], in experiment [11], in experiment [12], in [14] and in experiment [15] was inactive. Further, in experiment [16], the result was inactive.
Consider `OCc1ccco1`, for which the call in [1], in experiment [2], in [3], in experiment [4], in [6] and in experiment [8] was inactive. The compound was classed as inactive in experiment [10], in [12], in experiment [13] and in [16].
`BrCCBr`: the result in experiment [1], in [2], in [3], in experiment [4], in experiment [5] and in experiment [6] was inactive. Also, the outcome in experiment [7], in experiment [18], in [8], in experiment [10], in [11] and in [15] was inactive. Moreover, in experiment [16], the call was inactive. For the same compound, in experiment [17], the AC50 was 27.5 µM (active).
Turning to `COc1cccc(C=O)c1`, the call in experiment [1], in experiment [3], in experiment [4], in experiment [5], in experiment [6] and in experiment [7] was inactive. The result in experiment [18], in experiment [8], in experiment [12], in [13], in experiment [14] and in experiment [16] was inactive. The AC50 in experiment [2] was 175 nM (active).
In the case of `COc1ccc(C=O)cc1`, the compound was classed as inactive in experiment [1], in experiment [2], in [3], in [4], in experiment [6] and in experiment [7]. Besides, the outcome in experiment [10], in experiment [12], in experiment [13] and in experiment [16] was inactive.

As usually defined, the AC50 is the concentration at which the activity in the assay is half-maximal.
